# Only a selection was taken, and hits are over-represented in it overall.
# Pf Dd2 growth: inhibitors of Plasmodium falciparum Dd2 growth. P. falciparum Dd2 growth, SYBR Green, 72 h. Potency, µM (top dose mostly 28.9 µM), for the others: at the top dose activity, negative = inhibition, hits mostly inhibitors. actives 4.3% (n = 120,000). AID 1347417; active = well fitted inhibition curve with a large enough effect;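 also: plate controls were DMSO vehicle for no effect and reference drug for full effect; nearly all actives have a fitted effect of over 65% in size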
#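 Readout: SYBR Green fluorescence, 485 nm excitation, 535 nm emission, after ~16 h lysis at 37C. Before that, Dd2-infected red cells (2.5% hematocrit) grew 72 h with compound, 29 uM top final concentration.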
# Numbers without * were called inactive; i = inactive; [ ] = remark or other dose. Potency is read from the fitted curve at half-maximal effect.
SMILES,Pf Dd2 growth
CC(=O)N1CC2(Cc3ccccc31)CN(C(=O)NC1CCCC1)C2,4.3%[44.1 µM]
O=C1CC(c2ccccc2)N(Cc2ccncc2)CCCN(C(=O)c2ccsc2)CCN1 (stereo not given),5.62µM*
COC(=O)C1=C(C)NC(=O)NC1c1ccc(N(C)C)cc1 (stereo not given),-12.0%
COc1ccc2[nH]cc(CCNC(=O)c3cnn(-c4ccc(C)cc4)c3C3CCN(C(=O)OC(C)(C)C)CC3)c2c1,3.16µM*
Cc1ccc(C2=NC3(CCN(C(=O)c4ccoc4)CC3)ON2)cc1,-7.7%
CCOC(=O)C1=C(CN2CCN(c3ccc(OC)cc3)CC2)NC(=O)NC1c1ccc(Cl)cc1 (stereo not given),-16.5%
FC(F)(F)Oc1cccc(CN2CCC[C@H]2c2nc(-c3ccc(N4CCOCC4)nc3)no2)c1,-12.0%
c1cncc(CN2CCC(C3CCN(Cc4ccc[nH]4)C3)CC2)c1 (stereo not given),-22.5%
COCCN1CCC(N2CCN(S(=O)(=O)c3ccc(C)cc3C)CC2)C1=O (stereo not given),i
COc1ccccc1NC(=O)C1=C(C)Nc2nnnn2C1c1ccc(C(F)(F)F)cc1 (stereo not given),-15.8%
CCn1nc(C)c(C(=O)N2CCC(=O)N(CC3CC3)C(C(C)C)C2)c1C (stereo not given),-10.0%
Cn1cccc1CN1CCC(n2cc[nH]c2=O)CC1,-0.7%[44.1 µM]
COc1ccc(-c2cccc(CCOc3cnc4c(ccn4CC(=O)O)c3)c2)c(C)c1,i
O=C1c2cnc(-c3cccc(C(F)(F)F)c3)nc2OCCN1CC1CC1,-24.4%[44.1 µM]
O=C(NCCC1=CCCCC1)c1ccc2c(c1)N(Cc1ccccc1F)C(=O)c1ccccc1S2=O (stereo not given),12.6µM*
Cc1ccc(S(=O)(=O)c2nc(S(=O)(=O)c3ccc(C)cc3)c(NC(C)C)s2)cc1,-10.6%
COc1ccc(-c2c(C)c3ccc(O)c(CN4CCOCC4)c3oc2=O)cc1,8.91µM*
CCn1nc(C)c(CN(CCOC)C(=O)C2COc3ccccc3C2)c1C (stereo not given),-6.0%
COC(=O)[C@@H](C)NC(=O)[C@H]1CN(S(=O)(=O)c2ccccc2)CCN1C(=O)NC1CCCCC1,13.7%
CCOc1ccccc1C(=O)NC1CCN(c2cc(-c3ccc(Cl)cc3)[nH]n2)C1 (stereo not given),-10.7%
CNC(=O)C1CN(c2cccc(Cl)c2)C(=O)N1 (stereo not given),-0.5%[44.1 µM]
Cc1cc(C(=O)N2C[C@@H](CO)[C@H](c3ccccn3)C2)ccn1,43.4%
COC(=O)[C@@H]1Cc2c([nH]c3ccccc23)[C@@H]2C[C@@H](NCCNC(C)=O)C[C@@H](c3cccc(Cl)c3)N12,11.2µM*
Cc1ccc2nc(C)c(C)c(C(=O)NCc3nc(-c4ncccn4)no3)c2c1,-13.4%
CN(C)c1ccc(CN2CCNc3cc(Nc4ccccc4)ncc3C2)cc1,5.62µM*
SMILES,Pf Dd2 growth
CN1c2cc(C(=O)Nc3cccc(Cl)c3)ccc2C(=O)N2CCCCCC21 (stereo not given),i
COc1ccc(-c2cc(N3CCCC(NC(=O)c4cccc5[nH]ccc45)C3)n[nH]2)cc1 (stereo not given),-13.5%
CCc1ccc(N2CC(c3noc(Cc4ccccc4F)n3)CC2=O)cc1 (stereo not given),-5.9%
COC1CCC12CCN(C(=O)Nc1ccccc1)CC2 (stereo not given),-14.8%
O=S(=O)(c1ccccc1)N1CCC(Cc2nncn2-c2ccccc2)C1 (stereo not given),i
Cc1cnc(CC2CCN(C(=O)C3CC3)CC2)n1Cc1ccccc1,6.31µM*
CC(C)NC(=O)C[C@@H]1c2nc(NC(=O)C3CCCCC3)sc2C[C@@H]2[C@](C)(CO)[C@H](O)CC[C@]21C,10µM*
CN1CCN(C(=O)c2ccc3c(c2)N(Cc2c(F)cccc2Cl)C(=O)c2ccccc2S3)CC1,0.199µM*
COC(=O)c1ccc2c(c1)N(CC(=O)Nc1ccc(OC)c(Cl)c1)C(=O)c1ccccc1S2,i
CN1CCCCCC(O)c2cc(C(=O)NCCN3CCOCC3)ccc21 (stereo not given),-16.0%
Cc1ccc(OC2(C(=O)NCc3cccc(N(C)C)c3)CCNCC2)cc1,-26.5%
COc1ccccc1NC(=O)NCc1cccn1Cc1ccccc1,-0.2%
Cc1ccc(C)c(C(=O)NCCn2ccn3nc(-c4cc(C)ccc4C)cc3c2=O)c1,i
O=C(CCc1ccccc1)N(Cc1cccnc1)c1nc2c(F)cc(F)cc2s1,10µM*
COc1ccc(-c2cc(-c3ccc4c(c3)CNC4=O)cn3cncc23)cc1,4.47µM*
CCOc1ccc(CCNC(=O)c2cn(-c3cccc(OC)c3)c(=O)c3ccccc23)cc1,-22.9%
C[C@]1(CO)[C@H]2Cc3sc(NC(=O)C4CCC4)nc3[C@@H](CC(=O)N3CCOCC3)[C@]2(C)CC[C@H]1O,i
CS(=O)(=O)N1CCC(OC2CCN(C(=O)Nc3ccccc3F)CC2)CC1,i
Oc1ccccc1CN(CCN1CCCCC1)CC1CCCN(C2CCCC2)C1 (stereo not given),i
O=C1CCN(C(=O)c2ccsc2)CCCC(c2nc(-c3cccnc3)no2)CCN1 (stereo not given),i
COc1ccc(C)cc1NC(=O)C[C@H]1NC(=O)c2ccccc2NC1=O,-23.7%
O=C1C(N2CCN(Cc3ccc[nH]3)CC2)CCN1Cc1cccnc1 (stereo not given),i
